The structures appear in SMILES notation. Compounds without any hit were thinned out: in the full panel of roughly 83,000, 20% have a hit.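 In brief: 96-well plates, 48 h treatment, single concentration, percent growth endpoint.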 A number with no mark means an inactive call. The source made the active and inactive calls. The calls were made as follows: active = growth percent below 10; inactive = the rest.

Among the test systems are SR leukemia; RPMI-8226 leukemia; OVCAR-8 ovarian; OVCAR-5 ovarian; OVCAR-4 ovarian; SK-OV-3 ovarian; IGROV1 ovarian; OVCAR-3 ovarian; HS 578T breast; NCI/ADR-RES ovarian; T-47D breast; BT-549 breast; MDA-MB-435 melanoma; SW-620 colon; MCF7 breast; HCT-116 colon; HCC-2998 colon; KM12 colon.
Common to all, as to assay: NCI-60 one-dose screen, 48 h (100 = growth as untreated, 0 = no growth, -100 = all killed)
Conditions in all cases: 10 µM unless noted

As to `COc1cc(-c2csc(NC(=O)c3cc(-n4cnc(C)c4)cc(C(F)(F)F)c3)n2)cc(OC)c1OC`, the growth in the assay on SR leukemia is 34%; with RPMI-8226 leukemia, 24.1%; in the assay on OVCAR-8 ovarian it was 40.2%; in the assay on OVCAR-5 ovarian, 104%; in the assay on OVCAR-4 ovarian, 70.9%; in the assay with SK-OV-3 ovarian it was 114%. Besides, the growth was 52% in the assay with IGROV1 ovarian; 65% with OVCAR-3 ovarian; 26.7% in the assay with HS 578T breast; 64.9% with NCI/ADR-RES ovarian; 23.5% in the assay with T-47D breast; 47.4% in the assay on BT-549 breast. The growth is 74.8% in the assay with MDA-MB-435 melanoma; 77.9% in the assay on SW-620 colon; 61.8% in the assay on MCF7 breast; 40.4% with HCT-116 colon; 83.9% in the assay with HCC-2998 colon; 56.4% in the assay with KM12 colon.

As to `N#CC1=C(N)Oc2c(sc3c(F)cccc23)C1c1ccc(F)cc1` (stereo not drawn), the growth is 30.6% with SR leukemia; 18.1% with RPMI-8226 leukemia; 21.4% with OVCAR-8 ovarian; 61.5% in the assay on OVCAR-5 ovarian; 60.8% in the assay with OVCAR-4 ovarian; 31.8% in the assay on SK-OV-3 ovarian. Moreover, the growth was 33.9% with IGROV1 ovarian; 10.9% with OVCAR-3 ovarian; 24.6% in the assay with HS 578T breast; 4.36% (active) in the assay with NCI/ADR-RES ovarian; 42.5% in the assay on T-47D breast; 30.9% with BT-549 breast. Besides, the growth in the assay with MDA-MB-435 melanoma is -51.7% (active); with SW-620 colon, 35.8%; with MCF7 breast, 18.9%; with HCT-116 colon, 17.4%; in the assay on HCC-2998 colon, 57.2%; in the assay with KM12 colon, 30.3%.

In the case of `O=[N+]([O-])c1ccc(N/N=C(/C(=N/Nc2ccc([N+](=O)[O-])cc2)c2ccccc2)c2ccccc2)cc1`, the growth is 65.8% in the assay with SR leukemia; 101% with RPMI-8226 leukemia; 60.4% in the assay with OVCAR-8 ovarian; 82.5% in the assay on OVCAR-5 ovarian; 116% with OVCAR-4 ovarian; 85.6% in the assay on SK-OV-3 ovarian. The growth with IGROV1 ovarian is 76.4%; in the assay on OVCAR-3 ovarian, 120%; in the assay with HS 578T breast, 101%; with NCI/ADR-RES ovarian, 63.7%; in the assay on T-47D breast, 88.8%; in the assay with BT-549 breast, 102%. The growth in the assay with MDA-MB-435 melanoma is 86.4%; in the assay with SW-620 colon, 47.6%; in the assay on MCF7 breast it was 60.2%; with HCT-116 colon, 51.7%; with HCC-2998 colon, 105%; in the assay on KM12 colon, 106%.

In the case of `CN(C)Cc1ccc(NC(=O)c2cncc(C#Cc3cnc(N)c4ncccc34)c2)cc1F`, the growth with SR leukemia was 2.94% (active); in the assay on RPMI-8226 leukemia, 35.6%; in the assay on OVCAR-8 ovarian, -18% (active); in the assay on OVCAR-5 ovarian it was 123%; with OVCAR-4 ovarian, -71.3% (active); with SK-OV-3 ovarian, 112%. Also, the growth is 100% in the assay on IGROV1 ovarian; 87.9% in the assay on OVCAR-3 ovarian; 87.3% in the assay on HS 578T breast; 56.9% with NCI/ADR-RES ovarian; 105% in the assay on T-47D breast; 132% in the assay with BT-549 breast. The growth in the assay with MDA-MB-435 melanoma was -89.3% (active); with SW-620 colon, 96.9%; with MCF7 breast it was -46% (active); with HCT-116 colon it was 81.4%; in the assay with HCC-2998 colon, 91%; in the assay on KM12 colon, -83.3% (active).

`O=C(Cn1c(=O)sc2nc3ccccc3nc21)Nc1ncc(Cc2cccc(Cl)c2Cl)s1`: the growth in the assay on SR leukemia was 101%; in the assay on RPMI-8226 leukemia, 97.5%; with OVCAR-8 ovarian it was 97%; with OVCAR-5 ovarian, 101%; in the assay on OVCAR-4 ovarian it was 102%; in the assay on SK-OV-3 ovarian, 95.1%. In addition, the growth was 81.3% with IGROV1 ovarian; 111% in the assay on OVCAR-3 ovarian; 90.2% with HS 578T breast; 89.6% in the assay on NCI/ADR-RES ovarian; 81.6% with T-47D breast; 100% in the assay on BT-549 breast. Moreover, the growth in the assay on MDA-MB-435 melanoma is 101%; in the assay on SW-620 colon, 100%; in the assay with MCF7 breast, 91.6%; in the assay on HCT-116 colon, 102%; in the assay with HCC-2998 colon it was 101%; in the assay with KM12 colon it was 99.9%.

Consider `O=C1CC(N2C(=O)/C(=C/C(Cl)=C\c3ccc([N+](=O)[O-])cc3)SC2=S)C(=O)N1c1ccc(Cl)cc1` (stereo not drawn), for which the growth was 4.86% (active) in the assay on SR leukemia; -1.96% (active) in the assay with RPMI-8226 leukemia; 15.7% with OVCAR-8 ovarian; 40.6% in the assay on OVCAR-5 ovarian; 9.19% (active) in the assay on OVCAR-4 ovarian; 99.2% in the assay on SK-OV-3 ovarian. The growth in the assay with IGROV1 ovarian was 10.2%; with OVCAR-3 ovarian it was -35.4% (active); with HS 578T breast, 21.7%; in the assay on NCI/ADR-RES ovarian, 8.17% (active); with T-47D breast, 36.3%; in the assay with BT-549 breast, -1.71% (active). In addition, the growth in the assay with MDA-MB-435 melanoma was 3.02% (active); in the assay on SW-620 colon it was 3.41% (active); in the assay with MCF7 breast it was 18.1%; in the assay with HCT-116 colon, 8.7% (active); in the assay on HCC-2998 colon it was -22.9% (active); in the assay on KM12 colon it was 12.4%.

In the case of `O=c1oc2c(cnc3ccccc32)cc1-c1ccsc1`, the growth with SR leukemia was 95%; in the assay on RPMI-8226 leukemia, 96.6%; with OVCAR-8 ovarian it was 94.6%; in the assay with OVCAR-5 ovarian it was 114%; in the assay on OVCAR-4 ovarian, 88.4%; in the assay with SK-OV-3 ovarian it was 104%. Besides, the growth with IGROV1 ovarian is 103%; in the assay with OVCAR-3 ovarian it was 108%; in the assay on HS 578T breast, 94.9%; in the assay on NCI/ADR-RES ovarian it was 109%; with T-47D breast it was 85.9%; in the assay with BT-549 breast, 100%. Besides, the growth in the assay on MDA-MB-435 melanoma is 102%; with SW-620 colon it was 96.8%; with MCF7 breast, 33.2%; in the assay with HCT-116 colon, 99.7%; in the assay with HCC-2998 colon it was 123%; with KM12 colon it was 94%.

Consider `COc1ccc2c(c1)[n+]([O-])c(C(=O)/C=C/C=C(\Cl)c1cc(OC)c(OC)c(OC)c1)c(C)[n+]2[O-]`, for which the growth is 89.5% with SR leukemia; 109% in the assay with RPMI-8226 leukemia; 43.7% in the assay on OVCAR-8 ovarian; 104% in the assay on OVCAR-5 ovarian; 108% with OVCAR-4 ovarian; 38% in the assay on SK-OV-3 ovarian. Also, the growth is 64.6% with IGROV1 ovarian; 93% in the assay on OVCAR-3 ovarian; 68% in the assay with HS 578T breast; 91% in the assay with NCI/ADR-RES ovarian; 87.1% with T-47D breast; 74.9% with BT-549 breast. Further, the growth is 93% with MDA-MB-435 melanoma; 103% in the assay on SW-620 colon; 83.4% in the assay on MCF7 breast; 80.6% in the assay on HCT-116 colon; 101% with KM12 colon.

The values above are taken from PubChem BioAssay (NCI).
